The campaign covered roughly 1,500 compounds. About 460 (31%) were called active. Another 1% or so got no clear call; they are omitted.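 How the source made its calls: active means curve reaches 40% activation over neutral controls at an AC40 no higher than the top valid tested concentration; inconclusive means no clear call, values can overlap the other calls; inactive means signal moving opposite to the expected increase, and the rest.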 Not all results are given here. Potency and affinity values are given separately.
Assay: GLuc-reported insulin release enhancers, glucose-stimulated beta cells – cell-based, INS-1E, Gaussia luciferase, luminescence, cherry-pick, set 2, dose response (AID 977607);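 further: 0% = median of the plate neutral control wells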
Settings: INS-1E GLuc insulin secretion reporter, 2-3 h, active compounds read high; at 35 µM, 100% = signal doubled over neutral wells unless noted

Max activation, inactive:
CCSc1ccc2nnc(-c3ccc(F)cc3)n2n1 -17.1% [at 0.135 µM, 100% = signal doubled over neutral wells]
C=CCNc1sc(C(=O)C2CC2)c(N)c1C#N -24.8% [at 0.0016 µM, 100% = signal doubled over neutral wells]
COc1ccc(Nc2nc(NCc3cccs3)nc3ccsc23)cc1OC -40.6%
COCCNc1nc(NC(C)C)nc2ccsc12 -19.2% [at 0.046 µM, 100% = signal doubled over neutral wells]
Cc1cc(NC(=O)COC(=O)c2oc3c(Cl)cccc3c2C)no1 -17.9% [at 11 µM, 100% = signal doubled over neutral wells]
CCCOC(=O)Nc1ccc(S(=O)(=O)Nc2ncccn2)cc1 -14.1% [at 11 µM, 100% = signal doubled over neutral wells]
CCOC(=O)c1cnc2ccc(OCC)cc2c1N1CCN(c2ccccc2)CC1 -39.9%
O=C(c1cccc(F)c1)N1CCCc2ccccc21 -18.1% [at 0.015 µM, 100% = signal doubled over neutral wells]
CCOc1nc(Nc2ccccc2F)nc(OCC)n1 -23.2% [at 0.0016 µM, 100% = signal doubled over neutral wells]
COc1nc(Nc2ccccc2)nc(OC)n1 -12% [at 0.0016 µM, 100% = signal doubled over neutral wells]
COc1ccc(S(=O)(=O)Nc2cccc(-c3ccc4nncn4n3)c2)cc1F -16.1% [at 0.046 µM, 100% = signal doubled over neutral wells]
C=CCOc1cccc(C(=O)N2CCC(CCC(=O)NC3CC3)CC2)c1 -8.53% [at 1.2 µM, 100% = signal doubled over neutral wells]
C[C@@H]1CN([C@@H](C)CO)C(=O)c2cc(Br)cnc2O[C@H]1CN(C)C(=O)C1CC1 -19.6% [at 0.0016 µM, 100% = signal doubled over neutral wells]
NC(=O)C1CCN(c2nc(-c3ccccc3)nc3ccccc23)CC1 -15.2% [at 3.8 µM, 100% = signal doubled over neutral wells]
Cc1ccccc1Nc1c(-c2ccncc2)nc2ccc(Cl)cn12 -30.7%
COc1ccc(C(=O)c2ccc(OC)c(OC)c2)cc1 -16.7% [at 0.42 µM, 100% = signal doubled over neutral wells]
CCOC(=O)c1sc2nc(-c3ccccc3)ccc2c1N -12.9%
C[C@@H](NC(=O)C[C@@H]1C[C@@H]2c3cc(NC(=O)Nc4ccccc4F)ccc3O[C@@H]2[C@@H](CO)O1)c1ccccc1 34.4% [at 0.015 µM, 100% = signal doubled over neutral wells]
COc1ccc(-n2c(=S)[nH]c3cc(C(=O)Nc4ccc(OC)c(OC)c4)ccc3c2=O)cc1 -16.1% [at 0.0016 µM, 100% = signal doubled over neutral wells]
COc1ccc(C(=O)Nc2cccnc2Cl)cc1OC -21.1% [at 0.0016 µM, 100% = signal doubled over neutral wells]
O=S(=O)(c1ccc(-c2csc(Nc3ccc(Br)cc3)n2)cc1)N1CCCC1 -14.1% [at 0.42 µM, 100% = signal doubled over neutral wells]
O=C(Cc1csc(NC(=O)c2ccccc2)n1)NO -12.5% [at 0.42 µM, 100% = signal doubled over neutral wells]
CS(=O)(=O)N1CCCCC1c1cc(C(=O)Nc2cccc3c2CCCC3)no1 (stereo not drawn) -21.9% [at 0.0016 µM, 100% = signal doubled over neutral wells]
Cc1ccc(S(=O)(=O)NCc2csc(-c3cccs3)n2)cc1 -16% [at 0.42 µM, 100% = signal doubled over neutral wells]
COc1ccc(CCN(C)C(=O)C(CCSC)NC(=O)c2ccco2)cc1OC (stereo not drawn) 35.3%
Nc1nc(N)nc(-c2ccc(Cl)cc2)n1 24.3%
CC(C)(C)NC(=O)N1c2ccccc2Sc2ccccc21 -17.6% [at 0.42 µM, 100% = signal doubled over neutral wells]
CC(=O)c1c(C)oc2ccc(NS(=O)(=O)c3ccc(F)cc3C)cc12 -28.4%
CS(=O)(=O)c1nc(S(=O)(=O)c2ccc(Cl)cc2)c(N2CCCCCC2)s1 -34.1%
Cc1nc2ccccc2c(=O)n1CCCN1CCOCC1 -15.9% [at 0.046 µM, 100% = signal doubled over neutral wells]
COc1nc(-c2ccccc2)c2cc(C)ccc2n1 42.4% [at 1.2 µM, 100% = signal doubled over neutral wells]
Cc1ccc2c(c1)c(-c1ccccc1)nc1nncn12 -21.1% [at 1.2 µM, 100% = signal doubled over neutral wells]
CCN(CC)C(=O)n1c(Cc2ccccc2)nc2ccccc21 -14.4% [at 0.005 µM, 100% = signal doubled over neutral wells]
CCCc1cc2c(OC)ccc(O)c2c(=O)n1C -19.2% [at 0.42 µM, 100% = signal doubled over neutral wells]
CCCNC(=O)c1ccccc1NC(=O)COc1ccc(OC)cc1 -16% [at 11 µM, 100% = signal doubled over neutral wells]
CCOc1ccc(NC(=O)[C@@H](NC(=O)OCc2ccccc2)[C@@H](C)CC)cc1 -32.5% [at 11 µM, 100% = signal doubled over neutral wells]
COc1ccc(CCNC(=O)CCn2c(=O)c3ccccc3n(CC(=O)NCC3CCCO3)c2=O)cc1OC (stereo not drawn) 20.3% [at 0.135 µM, 100% = signal doubled over neutral wells]
CCN(CC)C(=O)Cn1c(=O)oc2ccccc21 -21.2%
Cc1nccn1-c1ncnc2sc3c(c12)CCCC3 -26.7% [at 0.046 µM, 100% = signal doubled over neutral wells]
CCOC(=O)N1CCN(C(=O)COc2ccccc2OC)CC1 19.9% [at 11 µM, 100% = signal doubled over neutral wells]
C=CCc1ccc(OCCOc2ccc(/C=N/n3cnnc3)cc2OCC)c(OC)c1 -24.1% [at 0.046 µM, 100% = signal doubled over neutral wells]
COc1ccc(/C=N/NC(=O)CN(C2=NS(=O)(=O)c3ccccc32)c2ccccc2)cc1OC 23.5%
COc1ccc(/C=N/NS(=O)(=O)c2ccccc2)cc1OC 16.8%
Cc1cc(C)c2c(C)nn(C3CCCCC3)c2n1 20.5%
CSc1ccc(C(=O)C2CCCN(C(=O)c3ccc4c(c3)no[n+]4[O-])C2)cc1 (stereo not drawn) -36.5%
C=CCn1cnc2scc(-c3ccc(OC)cc3)c2c1=O -14.9% [at 1.2 µM, 100% = signal doubled over neutral wells]
COc1ccc(-c2nc(C(=O)O)cs2)cc1OC 28.2% [at 0.42 µM, 100% = signal doubled over neutral wells]
CCOc1ccc(-c2nc(CSc3nnc(N)s3)cs2)cc1OC 23.2%
COc1ccc(C(=O)O/N=C(\N)c2ccc(OC)c(OC)c2)cc1 -23.3% [at 0.135 µM, 100% = signal doubled over neutral wells]
COc1ccc(CC(=O)O/N=C(\N)c2ccccc2)cc1OC -13.5% [at 0.005 µM, 100% = signal doubled over neutral wells]
COc1ccc(OCC(=O)NNC(=O)Cn2c(=O)cnc3ccccc32)cc1 -15.3% [at 1.2 µM, 100% = signal doubled over neutral wells]
CC(=O)NCCc1nc2ccccc2n1CCOc1cccc(C)c1 -27.1%
O=C(c1ccccc1)c1ccc2ccccc2n1 -22.9% [at 0.0016 µM, 100% = signal doubled over neutral wells]
O=C(Nc1ccccc1Oc1ccsc1C(=O)O)c1ccccc1F 23.2% [at 0.42 µM, 100% = signal doubled over neutral wells]
Cc1cc(C)cc(C(=O)NC(=S)Nc2ccc(-c3cc4ccccc4oc3=O)cc2)c1 14.9%
O=C(NCC1CCCO1)C1CCC(N2C(=O)c3ccccc3C2=O)CC1 (stereo not drawn) 17.8% [at 11 µM, 100% = signal doubled over neutral wells]
CN1CCN(NC(=O)c2cccc(S(=O)(=O)N3CCCCCC3)c2)CC1 33% [at 1.2 µM, 100% = signal doubled over neutral wells]
CC1CCN(C(=O)c2cccc(S(=O)(=O)N3CCN(c4ccccc4)CC3)c2)CC1 35.2% [at 0.0016 µM, 100% = signal doubled over neutral wells]

Source: PubChem BioAssay AID977607 (Broad Institute, 2014)
